Experimental findings from PubChem BioAssay AID504332 (National Center for Advancing Translational Sciences (NCATS), 2011) are described below.

Structures are written as SMILES. Hit rate of the full screen: of about 350,000 compounds, about 31,000 (8.9%) were called active. Not shown: some 15% with an inconclusive outcome. Shown is part of a subset that was picked to be rich in actives. Unmarked numbers belong to inactive results. The call rests on the fitted dose curve; in most records, active means well fitted inhibition curve with a large enough effect; inconclusive means small, poorly fitted or top-dose-only effect; inactive means no such curve, though single readings can be large or run the other way.
On the % scale 0 is the no-effect control and ±100 the full control effect; potency means the concentration at half of the fitted maximal effect.

Chain of Histone-lysine N-methyltransferase EHMT2 (Homo sapiens) (Q96KQ7 913-1193 limits assumed): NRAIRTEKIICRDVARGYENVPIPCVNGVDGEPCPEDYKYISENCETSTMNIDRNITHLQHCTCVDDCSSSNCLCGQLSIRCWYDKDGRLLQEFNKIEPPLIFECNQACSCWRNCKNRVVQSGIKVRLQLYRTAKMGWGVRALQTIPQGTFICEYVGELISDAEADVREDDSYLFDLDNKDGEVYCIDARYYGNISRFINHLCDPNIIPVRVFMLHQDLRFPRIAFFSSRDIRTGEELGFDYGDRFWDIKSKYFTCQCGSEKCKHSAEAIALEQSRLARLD

In the test the target is Histone-lysine N-methyltransferase EHMT2 (Homo sapiens) (UniProt Q96KQ7). As to the kind of experiment: qHTS Assay for Inhibitors of Histone Lysine Methyltransferase G9a. Further: nearly all actives have a fitted effect of over 75% in size. Particulars: G9a H3K9 monomethylation, AlphaScreen, 2 h; series mostly up to 59 µM; activity, negative = inhibition: at the top concentration. An excerpt:
Methylated lysines, on the N-terminal tails of histone proteins serve as epigenetic markers to recruit factors that can then modify local chromatin structure to lead to functional consequences. G9a and other members of the SUV39 family of the SET domain-containing superfamily of histone lysine methyltransferases (HMT) have been identified to specifically methylate Lys9 of histone H3 (H3K9). G9a catalyzes the mono- and di-methylation of H3K9 in mammalian euchromatic regions, where the resulting H3K9me2 is indicative of transcriptional repression. […] The inhibition of G9a will result in transcriptional activation and work synergistically with DNA methyltransferase and histone deacetylase inhibitors, to kill cancer cells. This qHTS assay for identification of G9a inhibitors is a chemiluminescence based AlphaScreen (PerkinElmer). Methylation of biotinylated-histone peptide is measured through specific antibody-based detection, in conjunction with streptavidin-coated donor and anti-IgG antibody-coated acceptor beads. The method is particularly well suited for detection of inhibitors acting by the desired histone peptide competitive mechanism and is applicable to testing other HMTs. Although AlphaScreen has significant advantages with its utility in a variety of epigenetic target assays, the primary screening data provided in this deposition should be used with caution due to the prevalence of screening artifacts. An AlphaScreen counterscreen is highly recommended to be run against any putative actives to eliminate non specific artifacts. Alternatively, one can use other AlphaScreen assays in PubChem to filter out promiscuous hits. Quinn et al. A chemiluminescence-based method for identification of histone lysine methyltransferase inhibitors. Mol Biosyst 6(5): 782-8. 2010. PMID: 20567762 [2] Baell,Holloway. New substructure filters for removal of pan assay interference compounds (PAINS) from screening libraries and for their exclusion in bioassays. J Med Chem. 53(7):2719-40. 2010. PMID: 20131845 NIH Molecular Libraries Probe Production Network [MLPCN] NIH Chemical Genomics Center [NCGC] Structural Genomics Consortium (SGC) NIH Grant: 5U54 MH084681-02
To each well of a 1,536w plate, 2ul of HMT enzyme (final 20nM) were added, using a nanoliter dispenser. The G9a- and GLP-inhibitor BIX-01294 (CID: 25150857) are used as an intraplate control, with a 16-point titration in duplicate. A Kalypsys pin-tool transferred 23nl of library compound solution in DMSO to each well. Following a 15 min incubation of enzyme with compounds at room temperature, 1ul mixture of b-H3K9 peptide substrate (final 500nM) and SAM cofactor (final 20uM) were added. Reactions were allowed to proceed at room temperature for 2 hours. Methylated b-H3K9 peptide product was detected with 0.5 ug/mL rabbit polyclonal anti-monomethyl histone H3K9 antibody (Abcam Inc., Cambridge, MA) and 20 ug/mL each streptavidin-coated donor and anti-rabbit IgG acceptor AlphaScreen beads. Antibody and beads were added in a 1ul dispense, for a final volume of 4ul, and plates were incubated, protected from the light, for 10 min at room temperature. Microplates were then read on an EnVision multilabel plate reader using the 1,536 plate HTS AlphaScreen aperture (excitation time 80 ms, measurement time 240 ms).
(In qHTS, concentration-response curves come from the screen itself.)
For the compound `Cc1ccnc(NC(=O)CCNS(=O)(=O)c2ccc(C)c(C)c2)c1`, the “activity, negative = inhibition” value is 52.3% [at 102 µM].

With `Cc1nc2ccn(Cc3cccs3)c(=O)c2cc1C(=O)NCc1ccc(Cl)cc1`, the “activity, negative = inhibition” value is 7.77%. On the same count and under the same terms, the value for `CCCCn1c(=O)c(CCC(=O)OCC(=O)Nc2ccc(C)c(Cl)c2)nc2ccccc21` was 21.2%. The same measure, in the same setting: as for `Cc1ccc(OCCCC(=O)NC(C)c2ccccc2)c(C)c1` (configuration not stated), the figure is -28.9% [at 102 µM]; as for `CC(=O)c1ccccc1NC(=O)C1CC(=O)N(c2ccc3c(c2)OCCO3)C1` (configuration not stated), 5.62%; as for `CCN(c1ncnc2c1cnn2-c1ccc(C)cc1)C1CCCCC1`, 6.18%. Still for that read-out and setting: as for `COc1ccc(S(=O)(=O)Nc2cc(C)on2)cc1NC(C)=O`, the figure is 2.19% [at 12.7 µM].

Regarding `CC1CCN(C(=O)Cn2c(=O)n(-c3ccc(Cl)cc3)c(=O)c3c4c(sc32)CCC4)CC1`, the “activity, negative = inhibition” value was -10.8%. For `CCOc1ccccc1/C=c1\sc2nc(-c3ccco3)nn2c1=O`, the Potency was 35.5 µM (active). Still for that read-out and setting: as for `O=c1[nH]oc(O)c1-c1ncc(C(F)(F)F)cc1Cl`, the figure is 44.7 µM (active).

In the case of `Cc1c(Cl)cccc1NC(=S)NCc1ccc2c(c1)OCO2`, the “activity, negative = inhibition” value was 4.92%. The same measure, in the same setting: the value for `C#CCOCCOCCOCCNc1nc(N2CCN(C(=O)[C@H](CCCCN)n3cc(CCC(=O)O)nn3)CC2)nc(N2CCN(C(=O)[C@H](CCCCN)n3cc(CC(C)O)nn3)CC2)n1` (some centres not stated) was -23.5% [at 2.33 µM].

Regarding `Cc1ccc(S(=O)(=O)N(C)C)cc1NC(=O)COC(=O)c1c(C)noc1C`, the “activity, negative = inhibition” value is -6.63%.

On to `CC(=O)Nc1ccc(NC(=O)C(NS(=O)(=O)c2ccc3c(c2)OCCO3)C(C)C)cc1` (configuration not stated), for which the “activity, negative = inhibition” value is 15.5% [at 12.7 µM]. In the case of `Cn1c(=O)c([N+](=O)[O-])c(Oc2ccccc2)c2ccccc21`, the Potency is 39.8 µM (active). For `CCOc1ccc(CN2CCCN(C)CC2)cc1`, the Potency was 10 µM (active). `COc1ccc(C(=O)Nc2ccc(N3CCC(C)CC3)cc2)cc1Br`: the activity, negative = inhibition is -10% [at 102 µM]. Same read-out and setting: the value for `COc1ccc2[nH]cc(/C=C(/C#N)S(=O)(=O)c3ccccc3)c2c1` was -5.58% [at 102 µM]; that for `Cc1ccccc1C(=O)NC(=S)NC1CC1` was -4% [at 102 µM].

Consider `Cc1cc2c(cc3c(SCc4cccc(Cl)c4)nnc(C)n32)o1`, for which the Potency is 7.08 µM (active). Consider `CC(C)OC(=O)c1c(NC(=O)c2ccco2)sc2c1CCCC2`, for which the “activity, negative = inhibition” value was -38.7%. Same read-out and setting: the value for `Cc1cccc(C(=O)NCCCN(C)CCCNC(=O)c2cccc(C)c2)c1` was 10.2%; that for `Cc1ccc(Cn2c(CCCNC(=O)C3CCCCC3)nc3ccccc32)cc1` was -38.9%. Consider `Cc1ccc(-c2nc(SCc3ccc(Br)cc3)n3[nH]c(=O)cc3n2)cc1`, for which the “activity, negative = inhibition” value was -1.28%. As to `O=S(=O)(N/N=C\c1cccn1-c1ccccc1)c1ccc2ccccc2c1`, the Potency was 31.6 µM (active).

In the case of `Cn1ccsc1=NC(=O)c1cc(S(=O)(=O)N2CCOCC2)ccc1Cl`, the activity, negative = inhibition was 2.99% [at 102 µM]. Consider `COC(=O)c1scc(-c2ccccc2)c1S(=O)(=O)Nc1ccccc1`, for which the “activity, negative = inhibition” value was -8.11%. Same read-out and setting: the value for `CC(=O)c1cccc(OCc2cc(C(=O)NC(C)Cc3cccnc3)no2)c1` (configuration not stated) was 10.3% [at 102 µM]; that for `CC1CC(C)CN(C(=O)COC(=O)c2ccc3ncsc3c2)C1` (configuration not stated) was -10.9% [at 12.7 µM]. For the compound `COCCNc1cc(NCCOC)c([N+](=O)[O-])cc1[N+](=O)[O-]`, the “activity, negative = inhibition” value is -5.08%. The same measure, in the same setting: as for `COc1ccc(NS(=O)(=O)c2ccc(C)c(C(=O)NNC(=O)c3csc(N4CCOCC4)n3)c2)cc1`, the figure is 2.43% [at 102 µM]; as for `CCC(=O)N1c2ccccc2CC1C(=O)N1CCN(c2cccc(OC)c2)CC1` (configuration not stated), 12.6%. `CCc1ccc(NC2Nc3cc(C)nn3S2)cc1` (configuration not stated): the Potency is 1 µM (active). As to `COC(=O)Cn1cc(/C=C/[N+](=O)[O-])c2ccccc21`, the Potency is 39.8 µM (active). In the case of `CCN1C(=O)/C(=c2\s/c(=C3\Sc4ccccc4N3C)c(=O)n2C)N(C)C1=S`, the “activity, negative = inhibition” value is -35.3% [at 102 µM]. In the case of `CCN(CC(=O)Nc1ccc(OC)cc1)C(=O)c1ccc(=O)n(Cc2ccccc2)n1`, the “activity, negative = inhibition” value was 25%. On the same count and under the same terms, the value for `CCCCc1cc(=O)oc2cc(C)cc(OCc3nn[nH]n3)c12` was 17.7%; that for `CCC(C)(C)c1ccc(OCC(=O)N(C)C)c(C(C)(C)CC)c1` was 90% [at 102 µM].

For the compound `COc1cc(C(=O)Nc2oc(-c3ccccc3)c(-c3ccccc3)c2C#N)cc(OC)c1OC`, the activity, negative = inhibition is -4.06% [at 102 µM]. As to `CCCc1c(C(=O)N/N=C(\C)CCc2ccc(OC)cc2)nnn1-c1nonc1N`, the “activity, negative = inhibition” value was 20.9% [at 102 µM].

As to `CCc1cccc(C)c1Nc1c(-c2ccc(N(C)C)cc2)nc2ncccn12`, the Potency was 8.91 µM (active). In the case of `Cc1cc2nc(C)n(CCCNC(=O)Nc3ccccc3)c2cc1C`, the Potency entry was “inactive”.

`C=CCSc1ccc(S(=O)(=O)N2CCN(C)CC2)cn1`: the “activity, negative = inhibition” value is -18.7%. Regarding `COc1cc(C(=O)NCCS(=O)(=O)N2CCN(c3ccccc3)CC2)cc(OC)c1OC`, the “activity, negative = inhibition” value is -36.6%. Regarding `C=Cc1ccc(Cn2c(C(=O)OC)cc3sc(C)cc32)cc1`, the “activity, negative = inhibition” value is 62.5%. Same read-out and setting: as for `O=C(NC1CC(=O)N(c2ccc(F)cc2)C1)c1cccs1` (configuration not stated), the figure is 1.13%.

As for `CC(Oc1ccc(F)cc1)C(=O)Nc1cc(S(=O)(=O)N2CCOCC2)ccc1N1CCN(C)CC1` (configuration not stated), the Potency is 11.2 µM (active). With `COc1ccc(N2CCN(Cc3ccc(Br)s3)CC2)cc1`, the Potency was 3.16 µM (active).

With `CCn1c2ccccc2c2cc(NC(=O)COc3ccc(C)cc3C)ccc21`, the “activity, negative = inhibition” value was -36%.

Take `CC(C)c1ccc(C2CC(=O)N3CN(C4CCCCC4)CSC3=C2C#N)cc1` (configuration not stated): the Potency is 2.24 µM (active). On to `CCOC(=O)c1cc(-c2ccccc2C)n(Cc2cc(C)no2)n1`, for which the “activity, negative = inhibition” value is -5.1% [at 0.501 µM]. For `COc1ccccc1NC(=O)C1=C(C)Nc2ncnn2C1c1sccc1C` (configuration not stated), the “activity, negative = inhibition” value is -1.85%. Still for that read-out and setting: as for `Cc1oc2c(c1C(=O)N1CCOCC1)C(=O)c1ccccc1C2=O`, the figure is -50.2%. Regarding `CC(=N\NC(=O)c1cc(Br)ccc1O)/C(=N/O)C(=O)Nc1ccccc1`, the activity, negative = inhibition was 1.77% [at 102 µM].

With `COc1ccc(OC)c(NC(=O)CSc2nc3cccnc3n2C)c1`, the “activity, negative = inhibition” value is -2.8% [at 12.7 µM]. On the same count and under the same terms, as for `COc1ccc(C2(C#N)CCC(C(=O)O)CC2)cc1OC1CCCC1` (configuration not stated), the figure is -32.8% [at 12.7 µM]; as for `COc1ccc(NC(=O)CC2SC(N3CCCCC3)=NC2=O)cc1OC` (configuration not stated), 29.8% [at 12.7 µM]. Take `Clc1ccc(N/N=C/c2cccs2)nn1`: the Potency is 35.5 µM (active). As to `COc1ccccc1N1CCN(S(=O)(=O)c2ccc(Cl)cc2)CC1`, the “activity, negative = inhibition” value is -9.73% [at 102 µM]. As for `CCCCn1c(N)c(N(CC(C)C)C(=O)CSc2ccc([N+](=O)[O-])cc2)c(=O)[nH]c1=O`, the Potency was 50.1 µM (active).

Consider `Cc1ccc(-c2nc3ccccn3c2Nc2c(C)cccc2C)o1`, for which the Potency was 12.6 µM (active).

On to `CCc1ccc(-c2cc3c(=O)n(CC(=O)NCCCN4CCN(Cc5ccccc5)CC4)nc(C)n3n2)cc1`, for which the activity, negative = inhibition is 18% [at 102 µM].
